Our source for the outcome and AC50 values is PubChem BioAssay (EPA / NIEHS).

The target in assay [1] is Paired box protein Pax-6 (Homo sapiens) (UniProt P26367). Put plainly: ATG_Pax6_CIS: Attagene CIS-FACTORIAL HepG2 Assay for human Paired Box 6 (PAX6) (AID 2282956). Conditions: HepG2 CIS-FACTORIAL PAX6 reporter transcription, RNA readout; actives raise or lower the signal. The essentials:
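Multiplexed cis-reporter HepG2 system; 24 h treatment; reporter mRNA read by RT-PCR/CE fluorescence; bidirectional fit vs DMSO.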

Assay [2] in a line: ATG_PXRE_CIS: Attagene CIS-FACTORIAL HepG2 Assay for human Pregnane X Receptor Element (PXRE) (AID 2282957). Conditions: HepG2 Attagene CIS-FACTORIAL PXRE reporter, mRNA; actives raise or lower the signal. Put shortly:
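HepG2 cells transiently transfected with cis-regulated multiple reporter transcription units; endogenous factor activity measured as reporter mRNA 24 h after dosing. RT-PCR, fluorescent primer extension, HpaI digestion, capillary electrophoresis; bidirectional fit versus DMSO baseline.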

Assay [3] in a line: ATG_PPRE_CIS: Attagene CIS-FACTORIAL HepG2 Assay for human Peroxisome Proliferator-activated Response Element (PPRE) (AID 2282958). To be noted: HepG2 PPRE cis-element reporter, Attagene transcription factor profiling; actives raise or lower the signal. Put shortly:
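After human HepG2 hepatoma cells were transiently transfected with cis-promoter reporter constructs, they were exposed to test chemicals for 24 hours. Reporter RNA was then reverse-transcribed, PCR-amplified, FAM-labeled, HpaI-digested and quantified by capillary electrophoresis.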

Assay [4] is described as follows: ATG_RORE_CIS: Attagene CIS-FACTORIAL HepG2 Assay for human RAR-related Orphan Receptor Element (RORE) (AID 2282959). To be noted: HepG2 Attagene cis-factorial RORE reporter, mRNA; actives raise or lower the signal. The essentials:
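Measured here: transcript induction of a cis-regulated reporter in HepG2 cells transiently transfected via FuGene 6. After 24 h, RNA was processed by RT-PCR and fluorescent capillary electrophoresis; DMSO defined baseline activity.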

Assay [5] is described as follows: ATG_Sox_CIS: Attagene CIS-FACTORIAL HepG2 Assay for human SRY-box transcription factor (SOX) (AID 2282960). To be noted: HepG2 Attagene cis-factorial SOX reporter, mRNA; actives raise or lower the signal. The essentials:
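Using transiently transfected HepG2 cells, reporter transcription driven by cis elements was assessed 24 h after dosing. Signal was fluorescence of capillary-separated RT-PCR products, with DMSO defining baseline activity.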

Assay [6] addresses Transcription factor Sp1 (Homo sapiens) (UniProt P08047). As to the kind of experiment: ATG_Sp1_CIS: Attagene CIS-FACTORIAL HepG2 Assay for human Specificity Protein 1 (Sp1) (AID 2282961). Conditions: HepG2 Sp1 cis-reporter transcription, actives raise or lower the signal. The essentials:
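After transient transfection of HepG2 cells with cis-promoter reporter units and 24 h chemical treatment, reporter transcripts were quantified by RT-PCR and capillary electrophoresis fluorescence. Gain- and loss-of-signal fitted against DMSO.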

Assay [7] in a line: ATG_SREBP_CIS: Attagene CIS-FACTORIAL HepG2 Assay for human Sterol Regulatory Element Binding (SREBP) (AID 2282962). Conditions: HepG2 Attagene cis-factorial SREBP reporter, mRNA; actives raise or lower the signal. Put shortly: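 mRNA induction of transfected cis-promoter reporters in HepG2 cells, 24 h post-dose. Detection: RT-PCR with 6-FAM-labelled products, HpaI digest, capillary electrophoresis. DMSO served as negative control and baseline.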

Assay [8] in a line: ATG_TA_CIS: Attagene CIS-FACTORIAL HepG2 Assay for human TA Basal Promoter (AID 2282964). To be noted: HepG2 Attagene CIS-factorial TA basal promoter reporter; actives raise or lower the signal. Put shortly:
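Background internal-marker endpoint from a 52-component HepG2 cis-reporter panel. Cells treated 24 h; reporter transcripts quantified via RT-PCR and CE fluorescence against DMSO baseline.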

A short description of assay [9]: ATG_TCF_b_cat_CIS: Attagene CIS-FACTORIAL HepG2 Assay for human T-Cell-Factor with beta-catenin (TCF/b-cat) (AID 2282965). Conditions: HepG2 TCF/beta-catenin cis-reporter transcription, actives raise or lower the signal. The essentials: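 HepG2, transient MRTU transfection, cis-element-driven reporters (endogenous TFs). 24 h compound exposure. Readout: reporter mRNA by RT-PCR + 6-FAM primer extension, HpaI digest, capillary electrophoresis. Gain/loss fit vs DMSO baseline.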

The nature of assay [10]: ATG_TAL_CIS: Attagene CIS-FACTORIAL HepG2 Assay for human TAL Basal Promoter (AID 2282966).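 Note: background control endpoint measuring basal TAL promoter reporter mRNA not a specific factor.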 To be noted: HepG2 Attagene cis-factorial TAL promoter reporter; actives raise or lower the signal. The essentials:
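HepG2 cells were transiently transfected with promoter-driven multiplexed reporter units and dosed for 24 h. Reporter mRNA was measured by RT-PCR with capillary electrophoresis fluorescence; bidirectional fits used DMSO as baseline, serving as a background control.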

The nature of assay [11]: ATG_TGFb_CIS: Attagene CIS-FACTORIAL HepG2 Assay for human Transforming Growth Factor (TGF) (AID 2282967). Conditions: HepG2 Attagene CIS TGFb reporter, mRNA transcription; actives raise or lower the signal. Put shortly:
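Liver HepG2 line, cis-factorial reporter panel, 24 h dosing. Quantitation: RT-PCR products labeled with 6-FAM, cut with HpaI, resolved by capillary electrophoresis; DMSO-referenced bidirectional analysis.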

A short description of assay [12]: ATG_VDRE_CIS: Attagene CIS-FACTORIAL HepG2 Assay for human Vitamin D Receptor Element (VDRE) (AID 2282968). Conditions: HepG2 VDRE cis-reporter transcription, actives raise or lower the signal. Put shortly: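 Cell-based multiplexed reporter format in human liver HepG2 cells, 24 h post-dose. Fluorescence from capillary electrophoresis of reporter cDNA gives the signal, with DMSO as negative control and baseline.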

Assay [13] addresses Nuclear receptor subfamily 1 group I member 3 (Homo sapiens) (UniProt Q14994). As to the kind of experiment: ATG_CAR_TRANS: Attagene TRANS-FACTORIAL HepG2 Assay for human Constitutive Androstane Receptor (CAR) (AID 2282969; active = hit-call score of the fitted dose curve at least 0.9, where 1 is the maximum;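 note: activators raise reporter mRNA above DMSO so AC50 marks induction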). To be noted: HepG2 Attagene TRANS-FACTORIAL CAR reporter. Put shortly:
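HepG2 cells transiently transfected with GAL4-UAS reporter units; TRANS format reads activity of exogenous chimeric NR-Gal4 protein. After 24 h dosing, reporter mRNA quantified by RT-PCR, 6-FAM labelling and capillary electrophoresis; gain of signal fitted against DMSO.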

Assay [14] addresses Estrogen receptor (Homo sapiens) (UniProt P03372). Put plainly: ATG_ERa_TRANS: Attagene TRANS-FACTORIAL HepG2 Assay for human Estrogen Receptor alpha (ERa) (AID 2282970; active = hit-call score of the fitted dose curve at least 0.9, where 1 is the maximum). To be noted: HepG2 Attagene TRANS ERa GAL4 reporter, mRNA. Put shortly: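 HepG2 cells transiently transfected with multiplexed GAL4-UAS reporter units; ERa activity read via exogenous chimeric NR-Gal4 protein. After 24 hour compound exposure, reporter mRNA measured by RT-PCR with 6-FAM labelling and capillary electrophoresis; gain-of-signal fitted relative to DMSO.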

In assay [15] the target is Steroid hormone receptor ERR1 (Homo sapiens) (UniProt P11474). Put plainly: ATG_ERRa_TRANS: Attagene TRANS-FACTORIAL HepG2 Assay for human Estrogen-Related Receptor alpha (ERRa) (AID 2282971; active = hit-call score of the fitted dose curve at least 0.9, where 1 is the maximum). Conditions: HepG2 Attagene TRANS reporter, ERRa transactivation. Put shortly: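 HepG2 cells transiently transfected with multiplexed GAL4-UAS reporter units reading chimeric ERRa-Gal4 activity; 24 h compound exposure. Reporter mRNA measured by RT-PCR, 6-FAM labelling, HpaI digest and capillary electrophoresis; gain of signal fitted versus DMSO baseline.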
Sequence of Steroid hormone receptor ERR1 (Homo sapiens) (P11474 whole entry, looked up, the tested form may be a part): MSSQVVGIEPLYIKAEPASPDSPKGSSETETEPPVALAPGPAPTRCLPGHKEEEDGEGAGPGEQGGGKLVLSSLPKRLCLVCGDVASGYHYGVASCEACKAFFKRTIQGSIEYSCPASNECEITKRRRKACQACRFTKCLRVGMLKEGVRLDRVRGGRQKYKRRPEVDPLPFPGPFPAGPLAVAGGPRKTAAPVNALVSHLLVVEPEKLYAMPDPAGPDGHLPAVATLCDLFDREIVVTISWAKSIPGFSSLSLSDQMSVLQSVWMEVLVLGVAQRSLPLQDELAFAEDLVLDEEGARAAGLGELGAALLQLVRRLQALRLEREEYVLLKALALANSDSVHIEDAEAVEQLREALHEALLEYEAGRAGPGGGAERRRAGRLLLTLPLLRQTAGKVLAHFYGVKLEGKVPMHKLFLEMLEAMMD

Assay [16] deals with X-box-binding protein 1 (Homo sapiens) (UniProt P17861). As to the kind of experiment: ATG_Xbp1_CIS: Attagene CIS-FACTORIAL HepG2 Assay for human X-box Binding Protein 1 (XBP1) (AID 2282972). To be noted: HepG2 XBP1 cis-element reporter, Attagene multiplex; actives raise or lower the signal. Put shortly:
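Fluorescence-labelled cDNA fragments from reporter transcripts, separated by capillary electrophoresis, give the signal. Source: HepG2 cells transfected with promoter-driven reporter units, harvested 24 h post-dose. DMSO served as reference for bidirectional curve fitting.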

Assay [17] in a line: ATG_M_19_TRANS: Attagene TRANS-FACTORIAL HepG2 Assay for M19 Transcription Factor (Internal Marker) (AID 2282974; active = hit-call score of the fitted dose curve at least 0.9, where 1 is the maximum). To be noted: HepG2 Attagene TRANS-FACTORIAL M19 internal marker reporter. The essentials: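 Gain-of-signal in reporter mRNA, relative to DMSO, was scored from capillary electrophoresis fluorescence. HepG2 cells carried transiently transfected multiple reporter transcription units and were incubated with test chemicals for 24 h.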

Assay [18] is described as follows: ATG_GAL4_TRANS: Attagene TRANS-FACTORIAL HepG2 Assay for GAL4 (Internal Marker) (AID 2282976; active = hit-call score of the fitted dose curve at least 0.9, where 1 is the maximum). Conditions: HepG2 Attagene TRANS GAL4 internal marker reporter. Put shortly: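 HepG2 cells transiently transfected with multiplexed GAL4-UAS reporter constructs were dosed for 24 h. Reporter mRNA was measured by RT-PCR, 6-FAM primer extension, HpaI digestion and capillary electrophoresis, and gain of signal was fitted relative to DMSO.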

In assay [19] the target is Estrogen-related receptor gamma (Homo sapiens) (UniProt P62508). As to the kind of experiment: ATG_ERRg_TRANS: Attagene TRANS-FACTORIAL HepG2 Assay for human Estrogen-Related Receptor gamma (ERRg) (AID 2282977; active = hit-call score of the fitted dose curve at least 0.9, where 1 is the maximum;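 note: hits increase reporter signal over DMSO so potencies reflect activators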). Conditions: HepG2 Attagene TRANS reporter, ERRg transactivation. The essentials: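 Transient HepG2 transfectants, 24 h compound exposure, GAL4-UAS reporter mRNA by RT-PCR/6-FAM labelling/capillary electrophoresis; positive direction vs DMSO.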
Sequence of Estrogen-related receptor gamma (Homo sapiens) (P62508 whole entry, looked up, the tested form may be a part): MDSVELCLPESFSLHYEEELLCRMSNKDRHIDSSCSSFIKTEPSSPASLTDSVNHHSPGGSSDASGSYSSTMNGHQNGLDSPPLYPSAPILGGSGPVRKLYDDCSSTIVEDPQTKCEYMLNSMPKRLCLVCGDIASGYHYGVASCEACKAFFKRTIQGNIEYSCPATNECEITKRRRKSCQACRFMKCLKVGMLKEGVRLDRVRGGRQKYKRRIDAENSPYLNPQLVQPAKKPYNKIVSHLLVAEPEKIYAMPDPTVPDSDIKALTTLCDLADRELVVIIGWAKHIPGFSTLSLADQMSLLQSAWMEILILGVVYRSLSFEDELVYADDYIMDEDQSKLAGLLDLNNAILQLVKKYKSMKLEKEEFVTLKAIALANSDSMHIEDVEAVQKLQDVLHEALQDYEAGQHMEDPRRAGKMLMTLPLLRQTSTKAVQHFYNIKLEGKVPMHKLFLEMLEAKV

For assay [20], the target named is Signal transducer and activator of transcription 3 (Homo sapiens) (UniProt P40763). Put plainly: ATG_STAT3_CIS: Attagene CIS-FACTORIAL HepG2 Assay for human Signal Transducer and Activator of Transcription 3 (STAT3) (AID 2282963). Conditions: HepG2, Attagene cis-factorial STAT3 reporter transcription; actives raise or lower the signal. The essentials: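 Values derive from bidirectional fits relative to DMSO of reporter mRNA levels, measured by RT-PCR with capillary electrophoresis, in HepG2 cells carrying transiently transfected cis-regulated reporter units and exposed 24 h.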
Sequence of Signal transducer and activator of transcription 3 (Homo sapiens) (P40763 whole entry, looked up): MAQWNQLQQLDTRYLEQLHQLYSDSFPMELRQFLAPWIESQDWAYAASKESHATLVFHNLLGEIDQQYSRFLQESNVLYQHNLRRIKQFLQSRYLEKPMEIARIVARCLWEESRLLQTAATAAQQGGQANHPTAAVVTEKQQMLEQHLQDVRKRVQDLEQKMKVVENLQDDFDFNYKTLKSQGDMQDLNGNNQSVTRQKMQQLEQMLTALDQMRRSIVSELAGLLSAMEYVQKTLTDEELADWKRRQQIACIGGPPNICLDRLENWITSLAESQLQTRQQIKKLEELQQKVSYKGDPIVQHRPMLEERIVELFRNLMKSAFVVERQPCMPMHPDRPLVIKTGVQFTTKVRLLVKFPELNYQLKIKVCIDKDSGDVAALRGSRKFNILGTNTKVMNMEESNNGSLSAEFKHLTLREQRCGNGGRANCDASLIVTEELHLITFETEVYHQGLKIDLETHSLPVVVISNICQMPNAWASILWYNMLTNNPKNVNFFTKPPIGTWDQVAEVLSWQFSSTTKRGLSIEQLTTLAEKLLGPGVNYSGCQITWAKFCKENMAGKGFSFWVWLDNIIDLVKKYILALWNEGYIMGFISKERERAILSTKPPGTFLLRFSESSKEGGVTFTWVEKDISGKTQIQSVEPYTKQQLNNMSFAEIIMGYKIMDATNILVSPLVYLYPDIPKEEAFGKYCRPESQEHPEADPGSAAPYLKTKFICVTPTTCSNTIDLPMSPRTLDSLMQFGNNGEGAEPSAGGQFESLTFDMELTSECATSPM

Inconclusive results are not listed. The source made the active and inactive calls. Rule for the calls, unless noted: active = hit-call score of the fitted dose curve at least 0.9, where 1 is the maximum; inactive = score below 0.9.

Sequence of Estrogen receptor (Homo sapiens) (P03372 whole entry, looked up, the tested form may be a part): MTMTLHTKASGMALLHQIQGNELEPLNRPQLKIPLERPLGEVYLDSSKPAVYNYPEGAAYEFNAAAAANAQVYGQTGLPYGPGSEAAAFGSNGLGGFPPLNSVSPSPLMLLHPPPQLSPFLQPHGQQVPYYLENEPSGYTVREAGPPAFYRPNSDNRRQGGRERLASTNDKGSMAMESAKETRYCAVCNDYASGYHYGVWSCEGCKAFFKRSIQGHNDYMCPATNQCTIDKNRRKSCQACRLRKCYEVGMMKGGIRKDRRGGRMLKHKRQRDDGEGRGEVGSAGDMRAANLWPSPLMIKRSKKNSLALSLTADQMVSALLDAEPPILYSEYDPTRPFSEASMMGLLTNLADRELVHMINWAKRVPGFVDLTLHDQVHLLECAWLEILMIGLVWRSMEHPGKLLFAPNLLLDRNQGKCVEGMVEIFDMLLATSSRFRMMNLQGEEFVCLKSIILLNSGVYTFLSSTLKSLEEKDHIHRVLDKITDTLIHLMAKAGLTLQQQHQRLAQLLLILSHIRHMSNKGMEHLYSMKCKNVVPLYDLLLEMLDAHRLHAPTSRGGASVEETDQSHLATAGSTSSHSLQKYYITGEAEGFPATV
Sequence of Nuclear receptor subfamily 1 group I member 3 (Homo sapiens) (Q14994 whole entry, looked up, the tested form may be a part): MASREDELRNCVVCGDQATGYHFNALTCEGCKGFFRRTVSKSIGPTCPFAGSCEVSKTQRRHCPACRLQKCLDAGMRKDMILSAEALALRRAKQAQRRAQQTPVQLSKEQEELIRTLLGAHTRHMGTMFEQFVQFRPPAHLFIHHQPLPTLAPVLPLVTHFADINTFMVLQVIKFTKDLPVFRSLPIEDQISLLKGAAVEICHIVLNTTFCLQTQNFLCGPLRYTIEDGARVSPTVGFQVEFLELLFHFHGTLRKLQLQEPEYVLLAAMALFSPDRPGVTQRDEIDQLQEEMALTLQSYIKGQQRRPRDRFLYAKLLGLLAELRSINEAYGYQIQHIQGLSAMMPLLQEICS
Sequence of X-box-binding protein 1 (Homo sapiens) (P17861 whole entry, looked up, the tested form may be a part): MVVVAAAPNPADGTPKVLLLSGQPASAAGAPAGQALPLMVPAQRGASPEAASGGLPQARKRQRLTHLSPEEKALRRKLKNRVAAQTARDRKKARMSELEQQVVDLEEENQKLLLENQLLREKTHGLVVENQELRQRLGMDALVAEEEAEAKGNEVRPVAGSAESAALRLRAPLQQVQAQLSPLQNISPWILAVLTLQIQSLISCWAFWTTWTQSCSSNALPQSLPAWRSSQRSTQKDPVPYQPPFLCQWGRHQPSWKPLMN
Sequence of Transcription factor Sp1 (Homo sapiens) (P08047 whole entry, looked up): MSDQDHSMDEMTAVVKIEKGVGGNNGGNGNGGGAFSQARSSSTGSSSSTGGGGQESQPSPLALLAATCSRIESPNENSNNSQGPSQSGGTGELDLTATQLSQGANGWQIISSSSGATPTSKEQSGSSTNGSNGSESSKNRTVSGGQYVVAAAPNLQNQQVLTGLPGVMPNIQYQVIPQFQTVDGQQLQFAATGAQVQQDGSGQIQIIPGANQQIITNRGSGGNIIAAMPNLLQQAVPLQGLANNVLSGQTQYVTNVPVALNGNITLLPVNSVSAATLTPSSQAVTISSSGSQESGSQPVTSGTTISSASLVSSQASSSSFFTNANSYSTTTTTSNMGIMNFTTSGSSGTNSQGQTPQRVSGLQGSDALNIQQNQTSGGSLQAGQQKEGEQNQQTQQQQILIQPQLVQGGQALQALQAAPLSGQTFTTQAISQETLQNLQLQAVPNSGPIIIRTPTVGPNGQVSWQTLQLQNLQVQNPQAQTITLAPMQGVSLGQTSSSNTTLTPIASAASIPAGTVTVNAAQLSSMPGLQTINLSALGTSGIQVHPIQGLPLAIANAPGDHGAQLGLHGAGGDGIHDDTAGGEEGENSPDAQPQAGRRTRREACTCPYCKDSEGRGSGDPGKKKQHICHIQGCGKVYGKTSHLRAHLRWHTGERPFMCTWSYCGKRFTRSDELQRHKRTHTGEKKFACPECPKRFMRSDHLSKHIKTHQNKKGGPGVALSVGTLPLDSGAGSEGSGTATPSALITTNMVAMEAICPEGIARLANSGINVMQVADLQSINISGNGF
Sequence of Paired box protein Pax-6 (Homo sapiens) (P26367 whole entry, looked up): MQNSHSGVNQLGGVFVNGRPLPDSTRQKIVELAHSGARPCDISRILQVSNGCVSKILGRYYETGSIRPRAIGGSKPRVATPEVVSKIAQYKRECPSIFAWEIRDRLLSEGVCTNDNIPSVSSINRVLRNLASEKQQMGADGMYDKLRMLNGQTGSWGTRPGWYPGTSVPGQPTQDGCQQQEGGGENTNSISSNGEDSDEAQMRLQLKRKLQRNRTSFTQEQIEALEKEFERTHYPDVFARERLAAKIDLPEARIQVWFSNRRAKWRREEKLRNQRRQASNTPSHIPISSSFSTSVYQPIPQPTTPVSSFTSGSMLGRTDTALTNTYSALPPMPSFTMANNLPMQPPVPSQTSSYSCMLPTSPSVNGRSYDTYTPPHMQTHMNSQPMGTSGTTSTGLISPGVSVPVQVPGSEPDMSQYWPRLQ

In the case of `CC(C)(C)c1ccc(N)cc1`, the outcome in assay [1], in [3], in assay [4], in assay [5], in assay [6] and in assay [7] was inactive. Also, the outcome in assay [8], in [9], in [10], in assay [11], in assay [12] and in assay [13] was inactive. The compound was classed as inactive in assay [14], in assay [15], in [16], in [17], in assay [18] and in assay [19]. Moreover, the AC50 (as a rule, the concentration giving half of the maximal activity seen) in assay [2] is 24.2 µM (active).

As to `C=CC(=O)OCC(Br)CBr` (stereo not drawn), the concentration at half-maximal activity (AC50) in assay [1] is 34.5 µM (active); in assay [9], 44.2 µM (active); in [11], 0.39 µM (active); in assay [14], 100 µM (active). For the same compound, the outcome in assay [2], in [3], in assay [4], in assay [5], in [6] and in assay [7] was inactive. Also, the result in [8], in assay [10], in assay [16] and in [17] was inactive.

On to `OCCCS`, for which the outcome in assay [1], in assay [2], in [3], in assay [4], in assay [5] and in assay [6] was inactive. The call in [7], in assay [20], in assay [8], in [9], in assay [11] and in assay [12] was inactive. The call in [16], in assay [17] and in [18] was inactive.

Turning to `CC(C)c1ccc(C=O)cc1`, the result in assay [1], in [2], in assay [3], in assay [4], in assay [5] and in assay [6] was inactive. Moreover, the outcome in assay [7], in assay [20], in assay [9], in [10], in [11] and in assay [12] was inactive. The call in assay [13], in assay [14] and in assay [16] was inactive.

For the compound `[Cl][Bi]([Cl])([c]1ccccc1)([c]1ccccc1)[c]1ccccc1`, the AC50 in [1] was 5.48 µM (active); in assay [5], 5.6 µM (active); in assay [9] it was 5.75 µM (active); in assay [14], 2.74 µM (active); in assay [16], 6.04 µM (active). Moreover, the compound was classed as inactive in [2], in [3], in assay [4], in assay [6], in assay [7] and in assay [8]. The call in [11], in assay [12], in assay [13] and in [17] was inactive.
